High-throughput results (PubChem BioAssay)
Hits are enriched below; roughly 5.1% of the tested compounds scored in any of these assays.
S1P3 antagonist: blocks the human S1P3 receptor | Q99500 | CHO S1P3 NFAT-BLA reporter, FRET fluorescence, antagonist mode | inhibition, % at 4.98 µM | hit rate 0.27% among 170,000 | AID 485;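 active means inhibition above the plate cutoff, the mean inhibition of test wells on that plate plus 3 SD, cut at about 28% in these data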;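 further: cells challenged with S1P at its EC80 of 0.8 µM; blue over green emission ratio from cleaved BLA substrate after 4 h stimulation; 0% = S1P-stimulated wells and 100% = unstimulated DMSO-only wells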
Target sequence (Q99500 whole entry, looked up): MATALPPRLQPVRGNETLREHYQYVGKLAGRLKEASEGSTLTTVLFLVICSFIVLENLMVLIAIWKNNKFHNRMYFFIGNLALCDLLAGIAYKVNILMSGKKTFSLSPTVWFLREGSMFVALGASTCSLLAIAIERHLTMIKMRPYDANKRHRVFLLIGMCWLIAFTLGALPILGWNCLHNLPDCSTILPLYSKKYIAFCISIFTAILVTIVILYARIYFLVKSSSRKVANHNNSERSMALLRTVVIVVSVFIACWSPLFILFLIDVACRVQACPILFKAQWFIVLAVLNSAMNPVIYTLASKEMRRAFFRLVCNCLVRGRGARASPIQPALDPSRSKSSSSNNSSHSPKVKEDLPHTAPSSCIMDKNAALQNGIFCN
S1P4 antagonist: blocks the human S1P4 receptor. inhibition, % at 4.98 µM. AID 1510. hit rate 0.26% among 220,000. O95977. S1P4-expressing cells, antagonist mode, reporter read-out; in the data active means inhibition above about 29%;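 further: 0% = wells stimulated with agonist and 100% = vehicle wells without agonist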
RAM network inh: blocks the yeast RAM network; hit rate 1.8% among 190,000; S. cerevisiae dse1pr::URA3 reporter, 5-FOA growth OD615, 2 d; analog-sensitive cbk1-as2 kinase mutant strain; inhibition, % at 50 µM;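 active means inhibition above a set limit, 3 SD over mean compound inhibition, cut at about 8.4% in these data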;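 further: 0% = DMSO-only wells with no growth and 100% = 10 µM 1-NA-PP1 full growth; inhibition rescues growth on 5-FOA so higher OD means more RAM inhibition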
ROMK primary: human ROMK K+ channel modulation, primary screen. P48048. Tet-inducible ROMK, thallium flux fluorescence; actives lie on both sides. B-score at 10 µM. AID 1918. hit rate 2% among 130,000;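 active means signal ratio slope over the read window, or its plate-corrected B-score, at least 3 SD from the plate mean, either direction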;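 further: B-score of the F/F0 ratio slope over 7 to 12 s after thallium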
S1P4 ag: agonists of human S1P4 receptor; O95977; S1P4-expressing cell line, agonist reporter assay; activation, % at 4.98 µM; hit rate 0.35% among 220,000; in the data active means activation above about 11%;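 further: 0% = DMSO vehicle and 100% = reference agonist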
Cl transport mod: modulates chloride dependent transport by human KCC2. Q9H2X9. KCC2 cells, thallium flux FluoZin-2 fluorescence. B-score of Tl+ flux slope (higher = more flux/activation; lower = inhibition) at 10 µM. hit rate 2.2% among 190,000. AID 1456;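 active means thallium flux slope and its plate-corrected score both differing from the plate sample mean at a set confidence after two filtering rounds, in either direction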;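 further: slope of fluorescence scaled to starting intensity during 10 to 20 s after thallium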
KCC2 sec1: confirmation of human KCC2 transport modulators | shares compounds with Cl transport mod | HEK293-KCC2, thallium flux, FluoZin2 fluorescence; active compounds read high | normalised thallium flux (F/F0 slope) at 10 µM | hit rate 15% among 3,700 | AID 1713;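 active means thallium flux slope above the same plate's solvent-only control mean plus 3 SD; inconclusive means the two replicate wells disagree; inactive means no significant difference from solvent-only control wells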
KCC2 bumet counter: bumetanide-insensitive thallium flux in KCC2 cells with ouabain, counter-screen. shares compounds with Cl transport mod. AID 1714. normalized thallium flux at 10 µM. hit rate 49% among 3,700. HEK293-KCC2 + bumetanide/ouabain, thallium flux FluoZin2; active compounds read high;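 active means thallium entry rate above the same plate's blocked-transporter control wells by more than 3 SD; inconclusive means the two repeat wells disagree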;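 further: raw slope of fluorescence over initial fluorescence between 10 and 20 s after thallium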
KCC2 sec2: confirmation of human KCC2 transport modulators | shares compounds with Cl transport mod | HEK293-KCC2, thallium flux FluoZin2 fluorescence; actives lie on both sides; F/F0 rise rate, 10–20 s post-thallium | normalized thallium flux at 10 µM | hit rate 23% among 3,700;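 active means thallium flux slope more than 3 SD above or below the plate's solvent-only control mean, mostly below; inconclusive means the two repeat wells disagreed; inactive means no significant shift from solvent-only controls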;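 further: raw slope with 0.1% DMSO as baseline and bumetanide as block control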
HEK293 Tl flux: counter-screen for KCC2 modulators: effect in parental HEK293 cells; shares compounds with Cl transport mod; thallium flux FluoZin2, ouabain; baseline-ratio fluorescence slope, 10–20 s after thallium; thallium flux rate (normalised fluorescence) at 10 µM; hit rate 46% among 3,700; AID 1716;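 active means thallium flux rate significantly above the same plate's solvent-only control wells, beyond their mean plus 3 SD; inconclusive means the two replicate wells gave conflicting results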
KCC2 retest ouab: KCC2 (human) modulation, ouabain retest | shares compounds with Cl transport mod | HEK293-KCC2, thallium flux FluoZin2 fluorescence; bidirectional: low = inhibitor, high = activator | raw Tl+ flux slope (below DMSO = inhibition, above = activation) at 10 µM | hit rate 48% among 3,700 | AID 1717;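 active means thallium flux slope beyond 3 SD from same-plate DMSO control mean in most replicates, usually higher, sometimes lower; inconclusive means repeat tests gave conflicting results; inactive means no significant difference from controls in most replicates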;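 further: slope of initial-normalized fluorescence between seconds 10 and 20 after thallium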
HEK counter2: parental HEK flux effect, counter-screen 2; hit rate 33% among 3,700; AID 1718; thallium flux slope at 10 µM; shares compounds with Cl transport mod; HEK293 parental, thallium flux FluoZin-2 fluorescence slope;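 active means thallium flux slope above the same plate's solvent-control mean plus 3 SD in both duplicate wells; inconclusive means duplicate wells that disagreed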;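 further: run without ouabain in cells lacking the KCC2 cotransporter; slope of fluorescence scaled to its starting value between 10 and 20 s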
An asterisk follows results filed as active; ? = inconclusive; / = not tested or not shown.

SMILES	S1P3 antagonist	S1P4 antagonist	RAM network inh	ROMK primary	S1P4 ag	Cl transport mod	KCC2 sec1	KCC2 bumet counter	KCC2 sec2	HEK293 Tl flux	KCC2 retest ouab	HEK counter2
Cn1c(Cn2cnc([N+](=O)[O-])n2)nnc1SCC(=O)Nc1cccc(Cl)c1	11	-14	0	0.4	-1	1.6	/	/	/	/	/	/
CCOC(=O)c1sc(NC(=O)CSc2nc3c(c(=O)n2-c2ccc(F)cc2)SCC3)c(C(=O)OCC)c1C	6	6	2	0.55	2	0.083	/	/	/	/	/	/
CCc1ccc(C2CC(=O)N(c3cccc(F)c3)C3=C2C(=O)OC3)cc1 (stereo unspecified)	0	-20	1	-0.13	1	/	/	/	/	/	/	/
CCOc1ccccc1N1CCN(C(=O)/C=C/c2cccc([N+](=O)[O-])c2)CC1	-8	-14	0	/	-1	-3.8*	0.0054	0.0048	0.027*	0.0057*	0.017*	?
CCc1nnc(NC(=O)CSc2nc(C)cc(C)c2C#N)s1	-31	-8	-1	0.24	1	0.15	/	/	/	/	/	/
CN(C)c1ccc(C(=O)OCC(=O)NCC2CCCO2)cc1 (stereo unspecified)	/	8	1	0.46	1	0.83	/	/	/	/	/	/
COc1ccccc1-c1nnc2sc(COc3ccccc3)nn12	/	-16	2	-1.8	-1	-3.4	0.0049	?	0.024*	0.0064*	0.015*	?
C/C(=N\NC(=O)CCc1ccc(S(=O)(=O)N2CCOCC2)cc1)c1ccccc1Cl	-17	-5	0	2.3	0	0.39	/	/	/	/	/	/
c1cnc2c(SCc3ccc(-c4nnco4)cc3)cccc2c1	-1	-2	0	-0.61	-1	-5.7*	0.011	0.015*	0.035	0.0041	0.021*	0.012
CCC(C)NC(=O)Cn1c(=O)n(CCCCCC(=O)Nc2ccccc2)c(=O)c2sccc21 (stereo unspecified)	-5	-15	2	0.47	0	0.033	/	/	/	/	/	/
COc1ccc(CN(C(=O)c2cc(=O)c3cc(C)cc(C)c3o2)C2CCS(=O)(=O)C2)cc1 (stereo unspecified)	4	5	/	/	0	-0.37	/	/	/	/	/	/
O=C1CN(C(=O)COC(=O)CCC(=O)c2ccc3c(c2)OCCO3)c2ccccc2N1	-21	-29	1	/	2	-4.4*	0.0073	0.005	0.024*	0.0078	0.017	0.01
NS(=O)(=O)c1ccc(NC(=O)NC2CCCCC2)cc1	/	-3	3	/	3	3.2*	0.0093	0.0061	0.031	0.0081	0.019	0.01
O=C(Cc1ccc(F)cc1)Oc1ccc(C(=S)N2CCCC2)cc1	8	-13	2	0.035	3	-4.1*	?	?	0.022*	?	0.013*	0.012
Cc1cc(-c2cccs2)c(C#N)c(=S)[nH]1	-1	2	/	0.23	1	33*	0.024*	0.034*	?	?	0.038*	?
COC(=O)C1=C(C(=O)OC)[C@@H]2Nc3ccccc3[C@@]23C[C@@H](C(=O)OC)N(C(C)=O)C3=N1	/	/	/	/	/	0.95	/	/	/	/	/	/
N#Cc1cc(O)c(-n2nnc3ccccc32)cc1C#N	-7	-10	4	-0.095	3	0.077	/	/	/	/	/	/
S=c1[nH]nc(COc2ccccc2)n1/N=C/C=C/c1ccccc1	-5	-22	4	0.69	3	12*	0.014*	0.14*	0.034	0.021*	0.056*	?
FC(F)(F)c1cccc(NC(=S)NNC(=S)Nc2cccc(C(F)(F)F)c2)c1	2	-11	/	/	1	-1.4	/	/	/	/	/	/
CCCCC(=O)NC(=S)NNC(=O)c1ccc(OC)cc1	-12	-12	1	1.5	1	27*	0.021*	0.053*	0.035	?	0.039*	?
Cc1ccc(S(=O)(=O)N(CC(=O)NCCSCc2ccco2)c2ccc(F)cc2)cc1	-33	-4	5	-0.87	-2	-4.3*	0.0059	0.0051	0.028	0.006	0.016*	0.0097
CC(C)(C)c1nc(SCC(=O)N2CCCC2)c2ccccc2n1	-14	-17	1	-0.078	1	-0.026	/	/	/	/	/	/
C=CCNC(=S)NNC(=O)c1cc(C)nc2ccccc12	4	-4	3	0	1	/	/	/	/	/	/	/
CC(C)(C)S(=O)(=O)/C(C#N)=N/Nc1ccc(Cl)cc1	-13	4	2	0.87	-1	-3.8	/	/	/	/	/	/
COc1cccc(OCC(=O)NNC(=S)Nc2ccc(Cl)cc2Cl)c1	-23	-9	8	1	1	5.5*	0.0074	0.015*	0.028	0.014*	?	0.014*
COc1ccc(-n2c(C)nc3cc(C(=O)NCCN4CCOCC4)ccc32)cc1	/	16	2	0.06	1	-6.3*	0.0059	0.0048	0.031	0.0074	0.02	0.01
CC(C)NC(=S)N(CCc1ccncc1)C(C)C	-6	9	0	1.1	-1	0.11	/	/	/	/	/	/
Cc1onc(-c2ccccc2Cl)c1C(=O)NC(=S)Nc1ccccc1F	-8	-14	11*	-1.3	2	54*	0.015*	0.099*	0.035	0.044*	0.041*	0.013*
